Results on eleven compounds are retold here after ChEMBL document CHEMBL3988442, “University of Dundee, Small-Polar-MMV Screening Library” (2021).

Holding throughout (parameters): scale not given: direction of the effect not stated beside the values
For test [1], the target named is Protein translocase subunit SecA (Escherichia coli (strain K12)) (UniProt P10408). Briefly: Assay to Identify E. coli SecA ATPase Inhibitors. Format: functional. The conditions noted are these: 30 µM.
The target of test [2] is T1, Ubiquitin-activating enzyme e1, putative (Leishmania donovani (strain BPK282A1)) (UniProt E9BSI1).
T1 sequence (whole entry): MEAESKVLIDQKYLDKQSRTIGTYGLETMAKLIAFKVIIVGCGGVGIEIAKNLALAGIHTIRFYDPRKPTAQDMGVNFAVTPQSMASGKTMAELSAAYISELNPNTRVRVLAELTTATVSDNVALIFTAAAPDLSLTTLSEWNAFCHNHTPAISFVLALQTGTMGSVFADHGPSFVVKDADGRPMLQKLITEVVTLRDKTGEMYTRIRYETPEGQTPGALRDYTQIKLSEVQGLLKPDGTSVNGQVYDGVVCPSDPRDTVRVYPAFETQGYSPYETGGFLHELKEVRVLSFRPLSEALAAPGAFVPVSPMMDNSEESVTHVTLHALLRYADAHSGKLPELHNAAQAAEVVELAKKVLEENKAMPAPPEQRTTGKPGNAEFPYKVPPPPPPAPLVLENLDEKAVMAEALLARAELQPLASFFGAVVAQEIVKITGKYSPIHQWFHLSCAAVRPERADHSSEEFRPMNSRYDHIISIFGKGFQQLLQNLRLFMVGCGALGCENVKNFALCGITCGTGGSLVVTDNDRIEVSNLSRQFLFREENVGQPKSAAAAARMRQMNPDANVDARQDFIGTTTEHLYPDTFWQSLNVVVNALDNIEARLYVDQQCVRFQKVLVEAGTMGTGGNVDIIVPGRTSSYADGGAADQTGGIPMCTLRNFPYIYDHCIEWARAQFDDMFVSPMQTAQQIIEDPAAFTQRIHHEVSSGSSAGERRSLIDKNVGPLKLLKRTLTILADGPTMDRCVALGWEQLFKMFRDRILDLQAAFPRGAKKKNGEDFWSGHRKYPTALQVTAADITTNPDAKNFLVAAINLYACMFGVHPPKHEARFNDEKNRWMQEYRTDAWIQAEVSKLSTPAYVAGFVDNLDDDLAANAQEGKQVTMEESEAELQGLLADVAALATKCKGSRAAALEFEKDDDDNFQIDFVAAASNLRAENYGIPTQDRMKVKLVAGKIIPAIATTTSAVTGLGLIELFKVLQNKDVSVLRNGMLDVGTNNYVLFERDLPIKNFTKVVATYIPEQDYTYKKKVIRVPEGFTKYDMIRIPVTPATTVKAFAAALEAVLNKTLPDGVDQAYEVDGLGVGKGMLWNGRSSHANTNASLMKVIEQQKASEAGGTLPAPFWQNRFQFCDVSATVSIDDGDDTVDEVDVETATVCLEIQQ
Briefly: Leishmania donovani Ubiquitin Activating Enzyme (LdE1). Format: functional. The conditions noted are these: 30 µM.

Test [3] concerns the target AMP-activated protein kinase, AMPK (Homo sapiens) (UniProt P54646+O43741+P54619+Q9UGJ0+Q9Y478+Q13131+Q9UGI9). The test is described as follows: AMP-dependent Kinase enzyme assay. An in vitro enzyme assay that detects ADP turnover that is directly proportional to AMPK activity. This uses naive AMPK that is activated during the assay with MK-8722. Conditions: 30 µM. The class given is functional.

Test [4] addresses Sialic acid-binding Ig-like lectin 9 (Homo sapiens) (UniProt Q9Y336). Briefly: Hs-Siglec9 ALPHAscreen SOP 20170721. The conditions noted are these: 10 µM. On the technique in general: In Alpha technology, singlet oxygen from a donor bead excites a nearby acceptor bead.
In test [5] the test system is Trypanosoma cruzi. The test is described as follows: Trypanosoma cruzi phosphomannomutase and mannose-1-phosphate guanylyltransferase assay. The class given is functional. The conditions noted are these: 10 µM.
For test [6], the target named is T2, Arginase-2, mitochondrial (Homo sapiens) (UniProt P78540).
T2 sequence (whole entry): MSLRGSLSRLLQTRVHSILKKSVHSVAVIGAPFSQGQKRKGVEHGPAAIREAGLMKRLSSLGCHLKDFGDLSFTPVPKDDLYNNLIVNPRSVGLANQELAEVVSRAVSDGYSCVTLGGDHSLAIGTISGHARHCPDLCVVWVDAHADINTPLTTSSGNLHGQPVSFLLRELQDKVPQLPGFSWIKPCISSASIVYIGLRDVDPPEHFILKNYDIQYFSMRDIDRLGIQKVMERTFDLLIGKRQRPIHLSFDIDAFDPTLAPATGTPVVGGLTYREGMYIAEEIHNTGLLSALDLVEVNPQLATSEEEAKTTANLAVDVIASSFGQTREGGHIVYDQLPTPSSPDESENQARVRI
Briefly: in vitro enzyme assay to detect the production of urea directly proportional to the activity of Arginase II. Further: in the data most compounds retested in dose-response had high values. The conditions noted are these: 33.3 µM. Format: functional.

The target of test [7] is T3, Proteasome subunit beta (Trypanosoma cruzi) (UniProt O96673).
T3 sequence (whole entry): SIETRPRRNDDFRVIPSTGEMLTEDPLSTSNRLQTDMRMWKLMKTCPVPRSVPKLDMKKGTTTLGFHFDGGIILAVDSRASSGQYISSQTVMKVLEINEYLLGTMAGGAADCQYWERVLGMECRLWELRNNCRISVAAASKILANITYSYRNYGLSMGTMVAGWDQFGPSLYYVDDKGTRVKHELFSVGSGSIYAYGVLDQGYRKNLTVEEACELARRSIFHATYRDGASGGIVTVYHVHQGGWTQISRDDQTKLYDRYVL
Briefly: Trypanosoma cruzi proteasome chymotrypsin-like activity (TcProtChymo) assay. Further: in the data most compounds retested in dose-response had high values. The class given is functional. Conditions: 9.37 µM.

For test [8], the species on record is Homo sapiens. The test is described as follows: To identify inhibition of the IFN signalling (Jak-Stat) pathway via expression of an eGFP reporter gene under the control of an IFN-stimulated response element (ISRE) containing MxA promoter. Format: functional. The conditions noted are these: 30 µM.
Test [9] concerns the target T4, Tyrosyl-tRNA synthetase, putative (Trypanosoma cruzi (strain CL Brener)) (UniProt Q4DSP6).
T4 sequence (whole entry): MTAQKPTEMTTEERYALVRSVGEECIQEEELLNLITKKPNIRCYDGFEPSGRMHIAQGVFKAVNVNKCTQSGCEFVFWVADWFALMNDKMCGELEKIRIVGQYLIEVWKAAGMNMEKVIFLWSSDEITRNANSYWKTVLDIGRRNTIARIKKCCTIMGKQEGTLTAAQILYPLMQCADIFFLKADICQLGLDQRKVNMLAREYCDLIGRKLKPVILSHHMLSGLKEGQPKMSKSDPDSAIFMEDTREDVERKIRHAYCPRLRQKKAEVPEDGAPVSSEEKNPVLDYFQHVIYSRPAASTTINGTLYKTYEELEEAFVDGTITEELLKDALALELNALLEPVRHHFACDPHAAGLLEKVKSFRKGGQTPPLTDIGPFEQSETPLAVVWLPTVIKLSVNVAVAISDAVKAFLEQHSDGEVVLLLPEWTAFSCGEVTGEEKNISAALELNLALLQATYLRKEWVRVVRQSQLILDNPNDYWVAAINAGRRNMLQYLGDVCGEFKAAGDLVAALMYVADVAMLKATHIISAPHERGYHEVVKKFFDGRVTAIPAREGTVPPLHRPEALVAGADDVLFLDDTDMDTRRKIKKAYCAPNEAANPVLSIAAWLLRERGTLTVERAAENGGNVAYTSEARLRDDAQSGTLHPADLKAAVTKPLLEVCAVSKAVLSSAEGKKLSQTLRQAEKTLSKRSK
The test is described as follows: Trypanosoma cruzi tyrosyl tRNA synthetase (TcYRS) _High Tyrosine SOP. Further: in the data most compounds retested in dose-response had high values. The class given is functional. Conditions: 30 µM.

In test [10] the target is T4, Tyrosyl-tRNA synthetase, putative (Trypanosoma cruzi (strain CL Brener)). The test is described as follows: Trypanosoma cruzi tyrosyl tRNA synthetase (TcYRS) SOP. Format: functional. The conditions noted are these: 30 µM.
Test [11] has as its target Chromo domain-containing protein 1 (Saccharomyces cerevisiae (strain ATCC 204508 / S288c) (Baker's yeast)) (UniProt P32657). The test is described as follows: ScCHD-1 Enzyme Inhibition Assay. Further: in the data most compounds retested in dose-response had high values. Format: functional. The conditions noted are these: 30 µM.

The structures appear in SMILES notation. For some of these results: Results with a measured potency or affinity are listed apart.

Chain of Sialic acid-binding Ig-like lectin 9 (Homo sapiens) (Q9Y336 whole entry): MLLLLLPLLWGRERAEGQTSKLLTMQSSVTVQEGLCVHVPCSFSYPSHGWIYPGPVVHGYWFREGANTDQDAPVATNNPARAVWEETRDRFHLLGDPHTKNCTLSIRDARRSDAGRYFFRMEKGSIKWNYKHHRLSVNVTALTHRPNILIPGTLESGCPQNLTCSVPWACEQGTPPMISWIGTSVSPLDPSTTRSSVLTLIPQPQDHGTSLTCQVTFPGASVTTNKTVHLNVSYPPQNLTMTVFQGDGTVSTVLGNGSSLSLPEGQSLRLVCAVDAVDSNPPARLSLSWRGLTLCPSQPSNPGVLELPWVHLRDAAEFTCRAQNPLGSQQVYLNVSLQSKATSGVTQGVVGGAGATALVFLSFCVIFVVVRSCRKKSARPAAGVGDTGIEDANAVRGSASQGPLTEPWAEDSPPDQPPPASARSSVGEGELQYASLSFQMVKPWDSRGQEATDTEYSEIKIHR
Chain of Chromo domain-containing protein 1 (Saccharomyces cerevisiae (strain ATCC 204508 / S288c) (Baker's yeast)) (P32657 whole entry, the tested form may be a part): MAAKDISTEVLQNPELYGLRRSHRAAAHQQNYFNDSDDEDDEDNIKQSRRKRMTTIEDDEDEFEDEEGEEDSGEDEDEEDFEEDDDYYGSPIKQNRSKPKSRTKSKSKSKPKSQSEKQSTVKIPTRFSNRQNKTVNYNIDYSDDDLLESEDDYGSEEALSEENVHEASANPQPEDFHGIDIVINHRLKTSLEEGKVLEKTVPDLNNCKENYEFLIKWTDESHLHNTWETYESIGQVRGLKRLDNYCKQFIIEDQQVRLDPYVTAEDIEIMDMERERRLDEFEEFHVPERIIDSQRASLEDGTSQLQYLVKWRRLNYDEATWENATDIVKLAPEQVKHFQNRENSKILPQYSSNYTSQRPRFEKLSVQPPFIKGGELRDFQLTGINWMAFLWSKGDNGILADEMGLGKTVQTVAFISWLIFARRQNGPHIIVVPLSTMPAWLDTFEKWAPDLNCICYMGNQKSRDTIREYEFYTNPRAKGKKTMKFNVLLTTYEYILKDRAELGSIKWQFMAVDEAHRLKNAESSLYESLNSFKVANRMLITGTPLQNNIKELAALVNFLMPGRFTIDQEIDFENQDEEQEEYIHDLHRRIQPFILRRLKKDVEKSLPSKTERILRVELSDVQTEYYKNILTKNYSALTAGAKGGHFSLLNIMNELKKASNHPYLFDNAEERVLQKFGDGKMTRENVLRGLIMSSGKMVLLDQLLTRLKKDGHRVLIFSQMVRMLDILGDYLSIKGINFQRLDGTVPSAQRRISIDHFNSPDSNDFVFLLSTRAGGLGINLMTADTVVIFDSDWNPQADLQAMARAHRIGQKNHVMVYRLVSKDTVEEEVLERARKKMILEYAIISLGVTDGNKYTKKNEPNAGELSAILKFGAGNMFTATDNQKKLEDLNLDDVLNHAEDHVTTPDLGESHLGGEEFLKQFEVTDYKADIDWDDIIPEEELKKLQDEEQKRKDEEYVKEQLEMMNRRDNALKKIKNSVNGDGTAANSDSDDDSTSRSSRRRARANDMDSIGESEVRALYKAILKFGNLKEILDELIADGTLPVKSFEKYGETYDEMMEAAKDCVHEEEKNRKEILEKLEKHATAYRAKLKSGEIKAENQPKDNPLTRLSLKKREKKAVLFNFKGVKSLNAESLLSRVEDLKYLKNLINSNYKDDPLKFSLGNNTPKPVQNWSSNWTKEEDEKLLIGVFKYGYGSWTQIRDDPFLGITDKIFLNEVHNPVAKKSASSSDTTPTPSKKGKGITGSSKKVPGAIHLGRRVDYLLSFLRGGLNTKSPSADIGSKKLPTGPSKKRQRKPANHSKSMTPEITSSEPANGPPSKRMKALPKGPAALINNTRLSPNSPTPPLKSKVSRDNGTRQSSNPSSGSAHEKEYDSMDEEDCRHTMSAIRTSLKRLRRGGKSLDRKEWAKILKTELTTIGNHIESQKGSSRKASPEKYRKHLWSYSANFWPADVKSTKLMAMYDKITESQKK
Chain of Protein translocase subunit SecA (Escherichia coli (strain K12)) (P10408 whole entry): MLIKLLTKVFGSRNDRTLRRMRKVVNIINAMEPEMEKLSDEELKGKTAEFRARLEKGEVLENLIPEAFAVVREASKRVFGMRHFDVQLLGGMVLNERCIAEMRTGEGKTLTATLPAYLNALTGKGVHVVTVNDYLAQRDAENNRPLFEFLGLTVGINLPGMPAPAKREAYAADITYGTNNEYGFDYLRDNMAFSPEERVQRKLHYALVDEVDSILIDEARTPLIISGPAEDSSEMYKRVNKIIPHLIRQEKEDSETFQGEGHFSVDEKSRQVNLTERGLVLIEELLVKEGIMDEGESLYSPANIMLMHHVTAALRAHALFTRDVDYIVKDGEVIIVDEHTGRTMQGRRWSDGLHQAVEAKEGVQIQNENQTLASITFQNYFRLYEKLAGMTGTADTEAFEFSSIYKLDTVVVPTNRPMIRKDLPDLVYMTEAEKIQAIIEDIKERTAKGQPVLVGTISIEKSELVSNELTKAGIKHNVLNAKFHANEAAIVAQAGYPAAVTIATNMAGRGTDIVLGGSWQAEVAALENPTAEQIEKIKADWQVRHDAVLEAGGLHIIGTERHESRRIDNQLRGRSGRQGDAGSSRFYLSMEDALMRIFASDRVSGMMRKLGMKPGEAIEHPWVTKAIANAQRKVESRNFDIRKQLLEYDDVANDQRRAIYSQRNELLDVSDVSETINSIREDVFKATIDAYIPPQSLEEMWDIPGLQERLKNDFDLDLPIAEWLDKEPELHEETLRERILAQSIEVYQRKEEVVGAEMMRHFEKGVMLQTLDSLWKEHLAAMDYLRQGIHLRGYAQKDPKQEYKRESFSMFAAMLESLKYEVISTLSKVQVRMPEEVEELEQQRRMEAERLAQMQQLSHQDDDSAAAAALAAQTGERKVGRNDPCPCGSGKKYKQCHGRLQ

Regarding `CC(C)c1ccc(C(O)Cn2c(=O)c(C#N)cn(C3CC3)c2=O)cc1` (stereo unspecified), the Percent Effect was -0.117% in test [1]; -2.63% in test [2]; 7.18% in test [3]; 0.134% in test [4]; -6.39% in test [5]; 4.21% in test [6]. Further, the Percent Effect in test [7] is 0.334%; in [8], 1.74%; in test [9], -1.47%; in test [10], -2.44%; in test [11] it was -2.6%.

As to `N#Cc1ccc(OCCOc2ccccc2C(=O)N2CCOCC2)cc1`, the Percent Effect in [1] is -0.304%; in test [2] it was 7.79%; in test [3], -1.44%; in test [4], 10.7%; in test [5], 1.28%; in [6], -11%. The Percent Effect in test [7] is 12.8%; in test [8] it was -19.7%; in [9], 4.3%; in [10], 13.6%; in [11] it was -2.37%.

For `Cn1cnc(-c2cc(C(=O)N3CCOCC3)c3ccccn23)c1`, the Percent Effect is -2.02% in test [1]; 10.8% in [2]; 17.9% in [3]; -4.69% in test [4]; -3.42% in test [5]; 17.5% in [6]. Moreover, the Percent Effect in test [7] was 26.6%; in test [8], -15.6%; in test [9] it was 3.24%; in test [10], 10.3%; in test [11] it was -3.5%.

Consider `Cc1nc(O)c2nnn(C[C@H]3CCCN3C(=O)c3cccc(F)c3)c2n1`, for which the Percent Effect was -3.34% in [1]; -1.35% in [2]; 8.18% in test [3]; 1.91% in [4]; -3.36% in test [5]; -3.48% in test [6]. Further, the Percent Effect was -0.936% in test [7]; 9.46% in [8]; 2.15% in test [9]; 1.3% in [10]; 7.79% in test [11].

Consider `Cc1nc(C2CCCN2CC(=O)NCCc2ccsc2)no1` (stereo unspecified), for which the Percent Effect is -2.17% in test [1]; 16.2% in test [2]; -10.4% in [3]; 13.2% in [4]; 5.11% in test [5]; 3.51% in test [6]. Moreover, the Percent Effect is 10.4% in test [7]; -5.59% in [8]; 6.93% in test [9]; 18.3% in test [10]; -8.06% in [11].

As for `Cc1nn(C)c(C)c1C1CCCN1Cc1nc(C)c2ccccc2n1` (stereo unspecified), the Percent Effect in [1] is -3.55%; in test [2] it was 3.8%; in [3] it was 1.88%; in [4], -0.0747%; in [5], 1.74%; in test [6], 1.94%. For the same compound, the Percent Effect in test [7] is 2.06%; in test [8], -6.74%; in test [9] it was 20.8%; in test [10], 25.3%; in [11], -22.5%.

As for `Cc1cccc(CN2C(=O)CO[C@@H]3CN(Cc4nccn4C)C[C@H]32)c1`, the Percent Effect is 0.226% in test [1]; 10.8% in [2]; -0.86% in [3]; -6.69% in test [4]; 3.91% in test [5]; 25.8% in test [6]. Also, the Percent Effect in [7] is 20.5%; in test [8] it was 12.6%; in test [9], 9.9%; in test [10], 18.3%; in test [11], -3.16%.

Take `O=C(NCCNS(=O)(=O)c1ccc2c(c1)CCCC2)c1ccoc1`: the Percent Effect was -4.38% in [1]; 13.3% in test [2]; -3.34% in [3]; 15.1% in [4]; 3.41% in test [5]; 10.9% in [6]. The Percent Effect in test [7] is 5.41%; in [8] it was 29.3%; in test [9], 6.01%; in [10], 13.6%; in test [11], 0.0598%.

For the compound `Cn1ccc(C(=O)N2CCN(CCc3ccccc3)CC2)cc1=O`, the Percent Effect in [1] is -5.05%; in test [2], 11.4%; in [3] it was 1.25%; in [4] it was -2.05%; in [5] it was -1.74%; in [6], 3.23%. Moreover, the Percent Effect in test [7] was 13%; in test [8], 6.37%; in test [9] it was 12.5%; in [10], 17.7%; in test [11], -7.93%.

Take `COc1c(CNCc2cccc(CN(C)C)c2)c(C)nn1C`: the Percent Effect in test [1] is -7.85%; in test [2], 10.8%; in test [3], -5.13%; in test [4], 6.33%; in test [5], -2.17%; in [6], -4.01%. Also, the Percent Effect in [7] is -0.36%; in test [8] it was 13.9%; in test [9], 4.43%; in test [10], 6.17%; in test [11], -5.81%.

`NS(=O)(=O)CCNC(=O)C1(c2ccc(Br)cc2)CC1`: the Percent Effect in test [1] is 2.05%; in test [2], 7.79%; in [3] it was -1.42%; in test [4], 6.68%; in [5], 4.23%; in [6] it was -13.8%. The Percent Effect is 13% in [7]; -0.291% in [8]; 2.15% in [9]; 16.1% in test [10]; -2.63% in [11].
